Measured values taken from the supplement of paper PMC10981050.
Several values for one entry are separate records, joined by “and”; a condition that tells them apart may be missing. Identical values can stand only once. Counter-ions that a name gives are not always drawn.

Tests used:
Experiment in all cases: cell viability relative to vehicle control; higher = less cytotoxic
Conditions in all cases: 10 µM
K562 = system: K562
Outline: (§1)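 CRISPR-edited SRSF2 P95 mutant and isogenic wild-type clones of four leukaemia lines were screened against Selleck bioactive, kinase and epigenetic probe libraries, with identity-inconsistent compounds removed. Compounds were acoustically dispensed into 384-well plates at a single 10 µM dose, with 2000 cells in 50 µL medium per well. After 48 h, supernatant was removed and CellTiter-Glo luminescence was read. Viability was expressed as percent of the on-plate DMSO vehicle control, analysed in Genedata Screener.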

MARIMO = system: MARIMO
Outline: as §1

MOLM14 = system: MOLM14
Outline: as §1

OCI-AML2 = system: OCI-AML2
Outline: as §1

SMILES	cell viability (K562; SRSF2 genotype: SRSF2 P95H/wt)	cell viability (K562; SRSF2 genotype: SRSF2 wt/wt)	cell viability (MARIMO; SRSF2 genotype: SRSF2 P95H/wt)	cell viability (MARIMO; SRSF2 genotype: SRSF2 wt/wt)	cell viability (MOLM14; SRSF2 genotype: SRSF2 P95H/wt)	cell viability (MOLM14; SRSF2 genotype: SRSF2 wt/wt)	cell viability (OCI-AML2; SRSF2 genotype: P95H/wt)	cell viability (OCI-AML2; SRSF2 genotype: wt/wt)
CC(C)CC(CC(=O)NO)C(=O)N[C@@H](Cc1ccc2ccccc2c1)C(=O)N[C@@H](C)C(=O)NCCN (stereo partly drawn)	105%	110%	112%	109%	99.1%	104%	110%	106%
CC[C@@]1(O)C(=O)OCc2c1cc1n(c2=O)Cc2cc3c(CN(C)C)c(O)ccc3nc2-1 [Topotecan]	20.3% and 28%	17.5%	4.92%	3.84%	1.67%	0.8%	3.47%	7.65%
O=C(O)Cc1ccc2c(c1)C(=O)c1ccccc1CO2 [Isoxepac]	104%	105%	106%	105%	100%	105%	105%	105%
O=C(N/N=C/c1cc(O)c(O)cc1O)c1cc2ccccc2cc1O [Dyngo-4a]	78.9% and 81.5%	78%	67.3%	89.5%	64.9%	72%	85.1%	79.3%
C=CC(=O)Nc1cccc(Oc2nc(Nc3ccc(N4CCN(C)CC4)cc3OC)ncc2Cl)c1	102% and 107%	103%	85.8%	98.7%	57.6%	84.8%	92%	83.9%
CCCNC[C@]1(O)[C@H](C)O[C@@H](O[C@H]2[C@H](C)[C@@H](O[C@@H]3O[C@H](C)C[C@H](N(C)C)[C@H]3O)[C@](C)(O)C[C@@H](C)CN[C@H](C)[C@@H](O)[C@](C)(O)[C@@H](CC)OC(=O)[C@@H]2C)C[C@@]1(C)OC [Tulathromycin A]	101% and 105%	104%	101%	107%	100%	106%	99.9%	99%
CCC(=O)O[C@]1(C(=O)CCl)[C@@H](C)C[C@H]2[C@@H]3CCC4=CC(=O)C=C[C@]4(C)[C@@]3(F)[C@@H](O)C[C@@]21C [Clobetasol propionate]	88.3% and 95.4%	88.2%	85.1%	96.7%	81.2%	80.8%	90.5%	101%
O=C1Nc2ccccc2C1=O [Isatin]	97.1% and 106%	100%	101%	105%	103%	105%	106%	96.5%
CN(C)C(=N)NC(=N)N [Metformin hydrochloride (Glucophage)]	108%	110%	108%	110%	105%	104%	102%	116%
COc1ccccc1N1CCN(CCN(C(=O)C2CCCCC2)c2ccccn2)CC1	76.7% and 78.4%	77.3%	67.8%	73%	75.4%	77.3%	74.9%	66.3%
COc1ccc2c(c1O)-c1c(O)c(OC)cc3c1[C@H](C2)[N+](C)(C)CC3 [Magnoflorine]	97.9% and 97.3%	101%	98%	105%	99.3%	100%	103%	107%
COC(=O)C1=CC[C@@]23CC[C@@H]([C@@](C)(/C=C/C=C(\C)C(=O)O)OC2=O)[C@@]3(OC(C)=O)CC1 [Pseudolaric Acid B]	18.7% and 39.2%	33.1%	6.72%	9.79%	15.9%	3.39%	8.39%	11.6%
C=C(C)[C@@H]1CC[C@]2(C(=O)O)CC[C@]3(C)[C@H](CC[C@@H]4[C@@]5(C)CCC(=O)C(C)(C)[C@@H]5CC[C@]43C)[C@@H]12 [Betulonic acid]	45.2% and 68%	61.4%	34.2%	20.9%	43.6%	32.2%	29.6%	17.1%
COc1ccccc1OCC(O)CN1CCN(CC(=O)Nc2c(C)cccc2C)CC1 (stereo not drawn) [Ranolazine (Ranexa)]	99.1% and 96.1%	91.9%	96.6%	102%	97.8%	99.2%	94.9%	102%
CC(=O)O[C@]1(C(C)=O)CC[C@H]2[C@@H]3C=C(C)C4=CC(=O)CC[C@]4(C)[C@H]3CC[C@@]21C [Megestrol Acetate]	90.8% and 87.5%	86.6%	56.5%	46.6%	84.8%	87.6%	61.8%	73.1%
CC(C)c1cc(C(=O)N2Cc3ccc(CN4CCN(C)CC4)cc3C2)c(O)cc1O	21.1% and 29.8%	24%	28%	26.9%	3.31%	4.31%	18.1%	22.8%
CC[C@@H]1[C@H]2CCCCN3[C@H]2[C@H](C[C@H]3[C@@H]2C[C@H](C)C(=O)O2)[C@@H]2[C@H]1OC(=O)[C@H]2C [Tuberostemonine]	84.4% and 95%	88.8%	83.6%	89.3%	64%	97.8%	107%	100%
CCCCOc1ccc(CC(=O)NO)cc1 [Bufexamac]	95% and 94.9%	98.8%	91.6%	88.7%	85.7%	93.1%	98.1%	91.8%

SMILES	cell viability (K562; SRSF2 genotype: SRSF2 P95H/wt)	cell viability (K562; SRSF2 genotype: SRSF2 wt/wt)	cell viability (MARIMO; SRSF2 genotype: SRSF2 P95H/wt)	cell viability (MARIMO; SRSF2 genotype: SRSF2 wt/wt)	cell viability (MOLM14; SRSF2 genotype: SRSF2 P95H/wt)	cell viability (MOLM14; SRSF2 genotype: SRSF2 wt/wt)	cell viability (OCI-AML2; SRSF2 genotype: P95H/wt)	cell viability (OCI-AML2; SRSF2 genotype: wt/wt)
C=C(C)[C@@H]1CC[C@]2(C(=O)O)CC[C@]3(C)[C@H](CC[C@@H]4[C@@]5(C)CC[C@H](O[C@@H]6OC[C@H](O)[C@H](O)[C@H]6O[C@@H]6O[C@@H](C)[C@H](O)[C@@H](O)[C@H]6O)[C@@](C)(CO)[C@@H]5CC[C@]43C)[C@@H]12 [Pulchinenoside A]	97.5% and 96.7%	92%	93.9%	106%	102%	96.6%	94.6%	105%
O=c1ccc2ccc(O)cc2[nH]1 [7-Hydroxycarbostyril]	95.8% and 92.9%	101%	95.4%	101%	95%	101%	91.2%	107%
C[C@@H](O[C@H]1OCCN(Cc2n[nH]c(=O)[nH]2)[C@H]1c1ccc(F)cc1)c1cc(C(F)(F)F)cc(C(F)(F)F)c1 [Aprepitant (MK-0869)]	52.7% and 46%	56.8%	73%	56.1%	56.2%	64.3%	45.8%	56.8%
Cc1cc(=O)c2c(O)c3c(cc2o1)OC(C)(C)[C@@H](O[C@@H]1O[C@H](CO)[C@@H](O)[C@H](O)[C@H]1O)C3 [Sec-O-Glucosylhamaudol]	105% and 101%	114%	106%	98.7%	109%	101%	94%	91.3%
CN1C(C(=O)Nc2ccccn2)=C(O)c2sccc2S1(=O)=O [Tenoxicam(Mobiflex)]	105% and 103%	102%	107%	112%	98.4%	106%	95.5%	105%
COc1cc(N2CCC(N3CCN(C)CC3)CC2)ccc1Nc1ncnc(Nc2ccccc2S(=O)(=O)C(C)C)n1	84.8% and 91%	80.8%	56.7%	48.3%	28.4%	31.1%	12.6%	21.9%
Nc1ccc(C(=O)Nc2cccc(-c3nc(N4CCOCC4)c4oc5ncccc5c4n3)c2)cn1	75.4% and 89.9%	95.8%	73.7%	79.4%	103%	104%	86.7%	89.1%
C[C@@](Cc1ccc(O)c(O)c1)(NN)C(=O)O [Carbidopa]	103% and 92.2%	101%	92.1%	98.2%	93.3%	98.4%	93.9%	107%
CCCCCCCCC/C(=C\C1=C(C)C(=O)C(OC)=C(OC)C1=O)C(=O)O	106% and 100%	99.4%	112%	105%	94.2%	102%	108%	107%
COc1ccc(-c2coc3cc(O)ccc3c2=O)cc1 [Formononetin (Formononetol)]	93.6% and 91.7%	86.4%	82.4%	91.4%	99.9%	99.6%	86.7%	80.2%
CN1CC(O)c2cc(N=NC(N)=O)c(O)cc21 (stereo not drawn) [Carbazochrome]	98.5% and 95.6%	89.4%	99.4%	94.8%	95.7%	101%	98.8%	95.4%
CCCCCCCCCCCCN1CCCCCC1=O [Laurocapram]	82.4% and 87.5%	93.1%	80.5%	86.3%	80.8%	90.8%	70.4%	73.7%
COc1ccc2[nH]c([S@@+]([O-])Cc3ncc(C)c(OC)c3C)nc2c1 [Esomeprazole sodium]	98.5% and 100%	94.4%	98.8%	99.8%	97.4%	90.9%	96%	91.8%
COc1cc2c(cc1O)CC[n+]1cc3c(OC)c(OC)ccc3cc1-2 [Jatrorrhizine chloride]	84.4% and 88.5%	90.3%	92.6%	92.9%	97.6%	90.5%	93.5%	91.4%
CCCc1nn(C)c2c(=O)[nH]c(-c3cc(S(=O)(=O)N4CCN(C)CC4)ccc3OCC)nc12 [Sildenafil Mesylate]	103% and 96.9%	103%	99%	108%	107%	103%	110%	105%
NC(=O)c1ccc(N(C(N)=O)c2c(F)cccc2F)nc1-c1ccc(F)cc1F	97.7% and 97.3%	94.1%	94%	97.5%	96.1%	105%	95.3%	103%
Cc1ccc(NC(=O)c2ccc(CN3CC[C@H](N(C)C)C3)c(C(F)(F)F)c2)cc1Nc1nccc(-c2cncnc2)n1 [Bafetinib (INNO-406)]	1.12% and 1.27%	4.57%	54.6%	43.2%	49.9%	49%	23.6%	30.4%
Cc1c(C(C)C)c(=O)n(-c2ccccc2)n1C [Propyphenazone (4-Isopropylantipyrine)]	101% and 105%	97.5%	94%	105%	94.3%	101%	86.9%	97.4%
